PubChem BioAssay AID1446 (The Scripps Research Institute Molecular Screening Center, 2008)
Out of some 220,000 compounds screened, about 2,400 (1.1%) were called active. The entries come from a sample that favours actives as a whole. Unmarked numbers belong to inactive results.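 The calls were made as follows: active = inhibition above the campaign mean plus 3 SD over all tested compounds (cut at about 24% in these data); inactive = the rest.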

test: reduced viability of JAK2V617F-dependent Ba/F3 cells, primary screen, JAK2V617F inhibitor project, cell-based, Ba/F3 EpoR-JAK2V617F, luminescence (AID 1446); conditions: ATP luminescence, at 5.6 µM, hits give high values;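 also: cytokine-independent growth of Ba/F3 cells driven by EpoR plus mutant JAK2; 0% = DMSO-treated cells and 100% = JAK inhibitor I control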

**Q.** Which inhibition does the source give for C=CCNC(=O)CSc1nc2scc(-c3ccco3)c2c(=O)n1CC=C here?
**A.** -2.22%

**Q.** With COC(=O)C(C)Sc1nc2c(c(=O)n(C)c(=O)n2C)n1Cc1cccc(C)c1 (stereo not drawn) as the compound, how does the inhibition read?
**A.** -3.92%

**Q.** With O=C(N/N=C/c1c[nH]c2ccccc12)c1cc2ccccc2o1 as the compound, how does the inhibition read?
**A.** 0.06%

**Q.** For COc1cc(OC)cc(C(=O)N[C@H](C(=O)Nc2nc3ccccc3[nH]2)C(C)C)c1, which inhibition is on record?
**A.** 76.2% (active)

**Q.** Which inhibition does the source give for CC1=C/C(=N\S(=O)(=O)c2ccccc2)C(C(C)C)=CC1=O here?
**A.** -3.55%

**Q.** Which inhibition does the source give for COC(=O)COc1cccc2c(=O)n(CC(=O)NCCc3ccc(OC)c(OC)c3)ccc12 here?
**A.** -2.26%

**Q.** Which inhibition does the source give for COc1ccc(C(=O)CSc2nnc(NC(=O)C3CC(=O)N(c4cccc(OC)c4)C3)s2)cc1 (stereo not drawn) here?
**A.** 0.22%

**Q.** With COc1ccc(C2c3ccc(O)cc3Oc3ncn(CCCO)c(=N)c32)cc1OC (stereo not drawn) as the compound, how does the inhibition read?
**A.** -1.6%

**Q.** With Cc1cc(N2CCN(Cc3ccc4c(c3)OCO4)CC2)n2ncnc2n1 as the compound, how does the inhibition read?
**A.** 4.15%

**Q.** With CCOc1ccc(C2c3[nH]c4ccccc4c3CCN2Cc2cccn2-c2ncccn2)cc1 (stereo not drawn) as the compound, how does the inhibition read?
**A.** -1.83%

**Q.** For CCOC(=O)c1ccc(NC(=O)Cn2cnc3cc(C)c(C)cc32)cc1, which inhibition is on record?
**A.** 47.2% (active)

**Q.** With COC(=O)Nc1nc2ccc(Sc3ccccc3)cc2[nH]1 as the compound, how does the inhibition read?
**A.** 83.8% (active)

**Q.** Which inhibition does the source give for CCOc1cc(C(=O)N2CCc3cc(OC)c(OC)cc3C2)ccc1OC(F)F here?
**A.** 82.7% (active)

**Q.** For COc1ccc(S(=O)(=O)N(CC(=O)N/N=C/c2ccccc2C(=O)O)c2ccccc2OC)cc1, which inhibition is on record?
**A.** -2.32%

**Q.** With COc1ccc(NC(=O)CN2C(=O)CSC2=O)cc1 as the compound, how does the inhibition read?
**A.** -1.19%

**Q.** For CC(=O)NC(=S)Nc1ccc(NC(=S)NC(=O)c2ccc([N+](=O)[O-])cc2)cc1, which inhibition is on record?
**A.** -4.8%

**Q.** Which inhibition does the source give for CC(=O)N1CCN(S(=O)(=O)c2c(F)cc(F)c(Cl)c2F)CC1 here?
**A.** -1.72%

**Q.** With COc1cc(OC)nc(S(C)(=O)=O)n1 as the compound, how does the inhibition read?
**A.** -3.65%

**Q.** With COc1ccc(/C=C2/SC(=O)N(CCCCCC(=O)Nc3ccccc3C(=O)O)C2=S)cc1 as the compound, how does the inhibition read?
**A.** -2.34%

**Q.** For CC1=NNC(=O)C1CCC(=O)N/N=C(\C)c1ccc(Cl)cc1 (stereo not drawn), which inhibition is on record?
**A.** -7.29%

**Q.** Which inhibition does the source give for CSc1nnc(-c2ccc(C(F)(F)F)cn2)o1 here?
**A.** -4.69%

**Q.** For COc1ccc2nc(Nc3nc(-c4cc5ccccc5oc4=O)cs3)sc2c1, which inhibition is on record?
**A.** -2.4%

**Q.** With O=C1N/C(=C/c2cccn2-c2ccccc2)C(=O)N1c1cccc(Cl)c1 as the compound, how does the inhibition read?
**A.** 51.8% (active)

**Q.** Which inhibition does the source give for COc1cc(OC)c(C(=O)NC2CCCCCC2)cc1OC here?
**A.** 99.6% (active)

**Q.** With COc1ccc(NC(=O)Nc2ccc3nc(C)c(C)nc3c2)cc1 as the compound, how does the inhibition read?
**A.** -2.47%

**Q.** For CN(C)c1cc[n+](Cc2ccccc2)cc1, which inhibition is on record?
**A.** 87.3% (active)

**Q.** Which inhibition does the source give for O=C(Nc1cccc(F)c1)c1ccc(S(=O)(=O)N2CCCC2)cc1 here?
**A.** 2.9%

**Q.** Which inhibition does the source give for NNC(=O)c1oc2nc(-c3ccccc3)cc(-c3ccco3)c2c1N here?
**A.** -4.49%

**Q.** For CCCCCCc1cc2cc(-c3nnc(-c4cccc(OC)c4)o3)c(=O)oc2cc1O, which inhibition is on record?
**A.** -1.07%

**Q.** With CN(Cc1cccnc1)C(=O)c1cc(COc2ccc3ncccc3c2)on1 as the compound, how does the inhibition read?
**A.** 54.2% (active)

**Q.** Which inhibition does the source give for CCN(CC)CCOC(=O)c1ccc(NC(=O)CNC(=O)c2ccccc2)cc1 here?
**A.** 0.68%

**Q.** With CC(=O)Nc1ccc(Nc2c3ccccc3nc3ccccc23)cc1 as the compound, how does the inhibition read?
**A.** 102% (active)

**Q.** For CCCC(=O)Nc1nc2ccc(NC(=O)c3cccnc3)cc2s1, which inhibition is on record?
**A.** 2.04%

**Q.** With COc1ccc(Cc2nnc(N/N=C/c3ccccc3O)[nH]c2=O)cc1OC as the compound, how does the inhibition read?
**A.** 24.2% (active)

**Q.** Which inhibition does the source give for CC(NC(=O)Nc1ccccc1)C(c1cccs1)N1CCN(c2ccccc2)CC1 (stereo not drawn) here?
**A.** -1.45%

**Q.** For CCN(CCNC(=O)C1=C(C)C(=O)OC12CCC(C)CC2)c1ccccc1 (stereo not drawn), which inhibition is on record?
**A.** -2%

**Q.** For Cn1c(N)c(C(=O)COC(=O)/C=C/c2ccc(OC(F)F)cc2)c(=O)n(C)c1=O, which inhibition is on record?
**A.** 2.97%

**Q.** Which inhibition does the source give for O=S(=O)(Nc1n[nH]c(C(F)(F)F)n1)c1ccccc1 here?
**A.** -3.72%

**Q.** For CC(C)c1ccc(Nc2nnc(SCC(=O)c3nnc(-c4ccccc4)o3)s2)cc1, which inhibition is on record?
**A.** 0.01%

**Q.** Which inhibition does the source give for Cn1cnc(C(F)(F)F)c1-c1ccc([N+](=O)[O-])cc1 here?
**A.** -0.95%

**Q.** With O=C(CCl)Nc1ccc(Sc2ccc(NC(=O)CCl)cc2)cc1 as the compound, how does the inhibition read?
**A.** 39.2% (active)

**Q.** For Cc1cc2c(cc1C)[n+](C)cn2CC(O)COCC1CC=CCC1 (stereo not drawn), which inhibition is on record?
**A.** 44.4% (active)

**Q.** For CCOC(=O)N1CCN(C(=O)C2CCN(Cc3ccc(OC)cc3OC)CC2)CC1, which inhibition is on record?
**A.** -0.59%

**Q.** For O=C(CNc1ccc(F)cc1F)NC(=O)NCc1ccco1, which inhibition is on record?
**A.** 4.79%

**Q.** Which inhibition does the source give for Cc1onc(NC(=O)c2ccc([N+](=O)[O-])o2)c1Br here?
**A.** 2.15%

**Q.** With Cc1nnc(N/N=C/c2ccccn2)[nH]c1=O as the compound, how does the inhibition read?
**A.** -4.34%

**Q.** For CCCCN1C(=O)CCC(C(=O)O)C1c1ccc(OC)cc1 (stereo not drawn), which inhibition is on record?
**A.** -6.4%

**Q.** For COC(=O)c1cc2c(ccn2C)n1C, which inhibition is on record?
**A.** -1.58%

**Q.** With CC(C)NC(=S)N1CCN(C(c2ccccc2)c2ccccc2)CC1 as the compound, how does the inhibition read?
**A.** 1.76%

**Q.** For CCN1/C(=C\c2ccc3ccccc3[n+]2CC)Sc2cc(C)ccc21, which inhibition is on record?
**A.** 99.7% (active)

**Q.** For CCCOC(=O)c1[nH]c2c(c1C)C(=O)CC(c1cc(OC)c(OC)c(OC)c1)C2 (stereo not drawn), which inhibition is on record?
**A.** 17.1%

**Q.** With CCC(=O)Nc1nc2ccccc2n1Cc1ccccc1C as the compound, how does the inhibition read?
**A.** -0.24%

**Q.** With CCCCCCNC(=O)CSc1nccn1Cc1ccccc1 as the compound, how does the inhibition read?
**A.** -2.6%

**Q.** With Cc1[nH]n(C)c(=O)c1N=Nc1ccc(S(C)(=O)=O)cc1 as the compound, how does the inhibition read?
**A.** 1.06%

**Q.** With CCC1CCCCN1CCCNC(=O)C1CCC(Cn2c(=O)[nH]c3ccccc3c2=O)CC1 (stereo not drawn) as the compound, how does the inhibition read?
**A.** 2.93%

**Q.** Which inhibition does the source give for CCOc1cccc(-c2nnc3sc(COc4ccc(OC)cc4)nn23)c1 here?
**A.** -2.87%

**Q.** With COc1ccc(-c2csc(Nc3ccccn3)n2)cc1 as the compound, how does the inhibition read?
**A.** -3.7%

**Q.** With COc1ccc([N+](=O)[O-])cc1NC(=O)COC(=O)/C=C/c1ccco1 as the compound, how does the inhibition read?
**A.** -0.59%

**Q.** For O=C(COC(=O)CNS(=O)(=O)c1ccccc1)NC12CC3CC(CC(C3)C1)C2, which inhibition is on record?
**A.** 2.17%

**Q.** With COc1ccccc1Nc1nc(N)nc(CSC(=S)N2CCOCC2)n1 as the compound, how does the inhibition read?
**A.** 0.7%

**Q.** For Cc1n[nH]c(=O)n1-c1ccc(C(C)C)cc1, which inhibition is on record?
**A.** 0.05%

**Q.** With COc1ccc(Nc2cc(=O)oc3ccccc23)cc1 as the compound, how does the inhibition read?
**A.** 55.1% (active)

**Q.** Which inhibition does the source give for CC(C)c1nc2ccc(C(=O)O)cc2[nH]1 here?
**A.** -2.92%
